The source made the active and inactive calls.
tested on: XIP peptide (Xip251-270) binding; assay: small-molecule binders of XIP peptide, primary screen, biochemical, small-molecule microarray, fluorescence 635/667 nm, 0.1 µg/mL protein (AID 1182); settings: fluorescent protein binding, 635 nm, higher = more signal, called active from +8 up or from −8 down

Compound	composite z-score
C=CCOC(=O)[C@@H]1[C@H]2C(=O)O[C@H](c3ccccc3)[C@H](c3ccccc3)N2[C@H](c2ccc(OCCOC(=O)[C@H]3C[C@H]4C(=O)N5CCC[C@H]5C(=O)N4[C@H]3c3cccc(OCCO)c3)cc2)[C@@]12C(=O)Nc1ccc(I)cc12	0.781 (inactive)
COc1ccc([Si](C)(C)[C@H]2[C@H](CC(=O)N3Cc4ccccc4C[C@H]3CO)O[C@@]3(C(=O)N(c4ccccc4)c4ccccc43)[C@@H]2C)cc1	0.065 (inactive)
CCN(CC)c1ccc(N2CC=CC34O[C@@H]5C=CCCOC(=O)C5[C@H]3C(=O)N(C(C)CO)[C@@H]4C2=O)cc1 (some centres undefined)	0.587 (inactive)
COCCOC(=O)N1C(=O)[C@@]2(c3cc(C#CC4(O)CCCCCC4)ccc31)[C@H](c1ccc(O)cc1)N1[C@H](c3ccccc3)[C@H](c3ccccc3)OC(=O)[C@H]1[C@@H]2C(=O)N1CCCCCCC1	0.265 (inactive)
COC(=O)[C@@]1(Cc2ccc(F)cc2)[C@H]2c3cc(C(=O)N(C)C)n(C)c3C[C@H]2CN1C(=O)c1ccccc1	-0.0622 (inactive)
O=C(NC1CC1)[C@@H]1c2ccccc2C(=O)N(Cc2cc(C(F)(F)F)cc(C(F)(F)F)c2)[C@H]1c1ccc(CO)cc1	0.684 (inactive)
COc1ccc(C(O)C2C=CC3C(=O)NC(=O)C3N2Nc2ccc(Cl)cc2Cl)c2ccccc12 (centres undefined)	1.62 (inactive)
O=C(NCCN1CCOCC1)[C@@H]1c2ccccc2C(=O)N(Cc2ccccc2C(F)(F)F)[C@H]1c1ccc(CO)cc1	0.3 (inactive)
CN(C)CCCCNC(=O)[C@H]1C[C@H]2C(=O)N3CCC[C@H]3C(=O)N2[C@H]1c1cccc(OCCO)c1	0.683 (inactive)
COc1ccc(CCNC(=O)[C@@H]2c3ccccc3C(=O)N(Cc3ccccc3OC)[C@H]2c2ccc(CO)cc2)cc1	0.675 (inactive)
CC(C)OC(=O)CC(=O)CC(O)c1cccc([N+](=O)[O-])c1 (centres undefined)	0.52 (inactive)
CCOC(=O)C[C@H]1[C@H](OC(=O)c2cc3ccccc3oc2=O)[C@@H](NC(=O)CC(C)C)c2cc(OCCCO)ccc2N1C(=O)Cc1ccc(OC)cc1	0.101 (inactive)
CC1=C([C@H](O)CCc2ccccc2)[C@H](CO)n2c(=O)n(-c3ccccc3)c(=O)n2C1	-0.611 (inactive)
CC(C)(C)N1CC=CC23O[C@@H]4C=CCCOC(=O)C4[C@H]2C(=O)N(CCCCCCO)[C@@H]3C1=O (some centres undefined)	1.14 (inactive)
CCCCCC1=C2CNC(CC(C)C)(C(=O)OC)C=C2C(C)C1=O (centres undefined)	0.814 (inactive)
O=C1C=C(c2ccccc2)C(=O)C2=C1CC([C@H]1Oc3ccccc3S(=O)(=O)N3CCC[C@@H]13)=CC2	-0.0015 (inactive)
O=C1C[C@@](C(=O)O)(c2ccc([N+](=O)[O-])cc2)[C@@H](c2ccc(CO)cc2)N1C1CCCCC1	0.803 (inactive)
CO[C@H]1O[C@H](CO)[C@@H](OC(=O)Nc2ccccc2-c2ccccc2)[C@H](OC(=O)Nc2ccccc2)[C@H]1OC(=O)Nc1ccccc1	-0.249 (inactive)
O=C1c2ccccc2[C@@]2(Cc3ccccc3N(Cc3ccccc3)C2=O)[C@H](c2ccc(CO)cc2)N1Cc1ccccc1Cl	0.0408 (inactive)
CCCNC(=O)[C@@]1(c2ccc([N+](=O)[O-])cc2)CC(=O)N(C(C)C)[C@@H]1c1ccc(CO)cc1	3.93 (inactive)
[N-]=[N+]=Nc1ccccc1C[C@@]1(C(=O)NCC(O)CO)N=C(c2ccc(OCCCO)cc2)O[C@@H]1c1ccccc1 (some centres undefined)	0.105 (inactive)
CC(C)C[C@@H]1NC(=O)[C@@H]2C[C@H](C(=O)NCCCCCCNC(=O)CS)[C@H](c3cccc(OCCO)c3)N2C1=O	1.63 (inactive)
CC(=O)NCCCC[C@@H]1NC(=O)[C@H]2C[C@@H](C(=O)NCCCCCCNC(=O)CS)[C@@H](c3cccc(OCCO)c3)N2C1=O	2.82 (inactive)
O=C1[C@@H]2[C@@H](CC(COc3ccccc3)=C([C@H](O)CCc3ccccc3)[C@@H]2CO)C(=O)N1Cc1ccccc1	-0.268 (inactive)
O=C(NCC(O)CO)[C@@]1(CCS(=O)(=O)c2ccccc2)N=C(c2ccc(OCCCO)cc2)O[C@H]1c1ccccc1 (some centres undefined)	2.08 (inactive)
CN(C)c1ccc(C(O)C2C=CC3C(=O)N(Cc4ccccc4)C(=O)C3N2n2cnnc2)cc1 (centres undefined)	3 (inactive)
COCCOC(=O)N1C(=O)[C@@]2(c3cc(C#CCC(C(=O)OC)C(=O)OC)ccc31)[C@H](C(=O)Nc1nc3ccccc3s1)[C@H]1C(=O)O[C@H](c3ccccc3)[C@H](c3ccccc3)N1[C@@H]2c1ccc(OCCO)cc1	1.7 (inactive)

tested on: XIP peptide (Xip251-270); assay: small-molecule binders of XIP peptide, primary screen, biochemical, small-molecule microarray, fluorescence 635/667 nm, 0.5 µg/mL protein (AID 1183); settings: small-molecule microarray binding, fluorescence 635 nm; higher = more signal

Compound	composite z-score
CCCC[C@H]1OB(O)C[C@H]2C1=C(COc1ccccc1)C[C@H]1C(=O)C=CC(=O)[C@H]12	-0.114
COCCOC(=O)N1C(=O)[C@@]2(c3ccccc31)[C@H](C(=O)N1CCN(c3ncccn3)CC1)[C@H]1C(=O)O[C@H](c3ccccc3)[C@H](c3ccccc3)N1[C@@H]2c1ccccc1OCCO	0.597
COC(=O)[C@@]1(Cc2ccccc2)[C@H]2c3cc(C(=O)N(C)C)n(CCO)c3C[C@H]2CN1C(=O)c1ccccc1	0.182
[N-]=[N+]=Nc1ccccc1[C@@H]1OC(c2ccc(OCCCO)cc2)=N[C@]1(Cc1ccccc1)C(=O)NCCN1CCOCC1	0.441
COc1cc(C(O)C2C=CC3C(=O)N(c4ccccc4)C(=O)C3N2Nc2ccccc2)cc(OC)c1OC (centres undefined)	0.746
C=CCC(OC(C)=O)[C@@H]1[C@@H](N(Cc2ccc(-c3ccccc3)cc2)C(=O)c2cccc3ccccc23)c2cc(OCCCO)ccc2N1C(=O)Cc1ccc(OC)cc1 (some centres undefined)	-0.686
Cc1ccc(N2C(=O)c3ccccc3[C@](C)(C(=O)NCCCN(C)C)[C@@H]2c2ccc(CO)cc2)nc1	-0.495
CCOC(=O)C[C@H]1[C@H](OC(=O)Cc2ccc3c(c2)OCO3)[C@@H](NC(=O)Cc2ccc(OC)cc2)c2cc(OCCCO)ccc2N1C(=O)Cc1ccc(OC)cc1	0.678
O=C1N(CCS(=O)(=O)c2ccccc2)c2ccccc2C[C@]12N=C(c1ccc(OCCCO)cc1)O[C@@H]2c1ccccc1	0.811
C=CCOC(=O)[C@@H]1[C@H]2C(=O)O[C@H](c3ccccc3)[C@H](c3ccccc3)N2[C@H](c2ccc(OCCOC(=O)[C@H]3C[C@H]4C(=O)N5CCC[C@H]5C(=O)N4[C@H]3c3cccc(OCCO)c3)cc2)[C@@]12C(=O)Nc1ccc(I)cc12	0.875
COc1ccc([Si](C)(C)[C@H]2[C@H](CC(=O)N3Cc4ccccc4C[C@H]3CO)O[C@@]3(C(=O)N(c4ccccc4)c4ccccc43)[C@@H]2C)cc1	0.765
CCN(CC)c1ccc(N2CC=CC34O[C@@H]5C=CCCOC(=O)C5[C@H]3C(=O)N(C(C)CO)[C@@H]4C2=O)cc1 (some centres undefined)	0.77
COCCOC(=O)N1C(=O)[C@@]2(c3cc(C#CC4(O)CCCCCC4)ccc31)[C@H](c1ccc(O)cc1)N1[C@H](c3ccccc3)[C@H](c3ccccc3)OC(=O)[C@H]1[C@@H]2C(=O)N1CCCCCCC1	0.747
COC(=O)[C@@]1(Cc2ccc(F)cc2)[C@H]2c3cc(C(=O)N(C)C)n(C)c3C[C@H]2CN1C(=O)c1ccccc1	-0.153
O=C(NC1CC1)[C@@H]1c2ccccc2C(=O)N(Cc2cc(C(F)(F)F)cc(C(F)(F)F)c2)[C@H]1c1ccc(CO)cc1	0.62
COc1ccc(C(O)C2C=CC3C(=O)NC(=O)C3N2Nc2ccc(Cl)cc2Cl)c2ccccc12 (centres undefined)	0.687

Compound	composite z-score
O=C(NCCN1CCOCC1)[C@@H]1c2ccccc2C(=O)N(Cc2ccccc2C(F)(F)F)[C@H]1c1ccc(CO)cc1	0.777
CN(C)CCCCNC(=O)[C@H]1C[C@H]2C(=O)N3CCC[C@H]3C(=O)N2[C@H]1c1cccc(OCCO)c1	0.629
COc1ccc(CCNC(=O)[C@@H]2c3ccccc3C(=O)N(Cc3ccccc3OC)[C@H]2c2ccc(CO)cc2)cc1	0.393
CC(C)OC(=O)CC(=O)CC(O)c1cccc([N+](=O)[O-])c1 (centres undefined)	0.089
CCOC(=O)C[C@H]1[C@H](OC(=O)c2cc3ccccc3oc2=O)[C@@H](NC(=O)CC(C)C)c2cc(OCCCO)ccc2N1C(=O)Cc1ccc(OC)cc1	0.686
CC1=C([C@H](O)CCc2ccccc2)[C@H](CO)n2c(=O)n(-c3ccccc3)c(=O)n2C1	0.754
CC(C)(C)N1CC=CC23O[C@@H]4C=CCCOC(=O)C4[C@H]2C(=O)N(CCCCCCO)[C@@H]3C1=O (some centres undefined)	0.202
CCCCCC1=C2CNC(CC(C)C)(C(=O)OC)C=C2C(C)C1=O (centres undefined)	0.176
O=C1C=C(c2ccccc2)C(=O)C2=C1CC([C@H]1Oc3ccccc3S(=O)(=O)N3CCC[C@@H]13)=CC2	-0.0733
O=C1C[C@@](C(=O)O)(c2ccc([N+](=O)[O-])cc2)[C@@H](c2ccc(CO)cc2)N1C1CCCCC1	0.73
CO[C@H]1O[C@H](CO)[C@@H](OC(=O)Nc2ccccc2-c2ccccc2)[C@H](OC(=O)Nc2ccccc2)[C@H]1OC(=O)Nc1ccccc1	0.915
O=C1c2ccccc2[C@@]2(Cc3ccccc3N(Cc3ccccc3)C2=O)[C@H](c2ccc(CO)cc2)N1Cc1ccccc1Cl	0.311
CCCNC(=O)[C@@]1(c2ccc([N+](=O)[O-])cc2)CC(=O)N(C(C)C)[C@@H]1c1ccc(CO)cc1	0.228
[N-]=[N+]=Nc1ccccc1C[C@@]1(C(=O)NCC(O)CO)N=C(c2ccc(OCCCO)cc2)O[C@@H]1c1ccccc1 (some centres undefined)	0.75
CC(C)C[C@@H]1NC(=O)[C@@H]2C[C@H](C(=O)NCCCCCCNC(=O)CS)[C@H](c3cccc(OCCO)c3)N2C1=O	0.839
CC(=O)NCCCC[C@@H]1NC(=O)[C@H]2C[C@@H](C(=O)NCCCCCCNC(=O)CS)[C@@H](c3cccc(OCCO)c3)N2C1=O	0.349

— PubChem BioAssay
